The panel holds about 83,000 compounds, 20% with a hit somewhere; the sample as a whole holds those more often.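 For each line, cells grew in 96-well plates with the test compound present at a single concentration for 48 hours.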 A number with no mark means an inactive call. Active and inactive are the calls of the source.
test system: ACHN renal; assay: NCI-60 one-dose screen, 48 h (100 = growth as untreated, 0 = no growth, -100 = all killed); conditions: 10 µM unless noted
Protocol: Growth inhibition of the ACHN human tumor cell line is measured as a screen for anti-cancer activity. Cells are grown in 96 well plates and exposed to the test compound for 48 hours. Compounds are tested at a single concentration, which is 10^-5 M for most compounds. The reported endpoint is percent growth (GI% or GIPRCNT), where numbers from 0 - 100% represent growth inhibition, and numbers from -100% - 0 represent cell death. For example, a value of 40 represents 60% growth inhibition. A value of 0 means no net growth occurred over the course of the experiment. A value of -40 indicates 40% of cells at the beginning of the experiment died by the end of the experiment. A value of -100 means all cells are dead at the end of the experiment.
NCI-60 Human Tumor Cell Lines Screen was performed using the standard one-dose NCI protocol, which is described in more detail at https://dtp.cancer.gov/discovery_development/nci-60/default.htm.
Compounds with GIPRCNT values below 10 were considered active. Activity score was based on GIPRCNT using the following formula: […]
Score is 0 for GIPRCNT values of 100 or above, 50 for GIPRCNT values of 0, and 100 for GIPRCNT values of -100.

In the case of Cc1ccc2c(c1)nc(-c1ccccc1)n2CC(=O)N=Nc1c(O)[nH]c2ccc(Cl)cc12, the growth is reported as -89.5% (active).
With COc1ccc(NC(=O)CSc2nnc(-c3ccc(-c4nc5ccc(Cl)cc5[nH]4)cc3)o2)cc1 the growth was 2.97% (active).
In the case of O=C(c1ccc(Cl)cc1)C1[C@H](c2ccccc2Cl)[C@@H](c2ccccc2)NC12C(=O)Nc1ccc(Br)cc12 (stereo not given in full), the growth is reported as -69.2% (active).
For C[C@@H](Nc1c(C#N)cnc2ccc(-c3cnc4[nH]ncc4c3)cc12)c1ccccc1, the growth was 4.37% (active).
In the case of O=C(CSc1nnc(-c2ccc(-c3nc4ccccc4[nH]3)cc2)o1)Nc1ccc(Br)cc1, the growth is reported as -60.9% (active).
With COc1cccc(-c2ccc(/C=N/NC(=O)c3[nH]c4ccc(Br)cc4c3-c3ccccc3)s2)c1 the growth was 7.04% (active).
For CCCCNC(=S)Nc1ccc(OCc2nc3ccc(Cl)cc3[nH]2)cc1, the growth was 5.02% (active).
For Cc1cccc(/C=C/c2ccc(NC(=S)NCCCCN(C)C)cc2)c1, the growth was -100% (active).
Nc1nn2c(-c3cc4cc(Br)ccc4oc3=O)ccnc2c1N=Nc1ccccc1 was tested, and the growth was 0.225% (active).
With FC(F)(F)c1cc2c(Cl)ncnc2n1CCN1CCCCC1 the growth was -22.5% (active).
With O=C1Nc2cc(-c3ccc(NS(=O)(=O)c4ccc(F)c(Cl)c4)cc3)ccc2/C1=C/c1ccc[nH]1 the growth was 6.04% (active).

Going from NNc1ncnc2sc3c(c12)CCN(Cc1ccccc1)C3 to COc1c2c(c(Br)c3c1C(CCc1ccccc1)N(C)CC3)OCO2 (stereo not given), the growth falls from 57.4% to 30.3%.

Going from COc1cc(CNC(=O)C[C@H](C)CCC=C(C)C)ccc1OCc1cn(-c2ccccc2Cl)nn1 to COc1ccccc1NC(=O)N/N=C/c1c[nH]c2ccccc12, the growth falls from 67.6% to 25.8%.

Going from CC(=O)C[n+]1cccc2c3ccccc3ccc21 to Cc1ccc(-c2cc(C(=O)N=Nc3c(O)[nH]c4ccc(F)cc34)c3ccccc3n2)cc1, the growth falls from 92.1% to 42.8%.

First: Clc1ccc(CNc2nc(SCCN3CCOCC3)nc3c2cnn3CC(Cl)c2ccc(Br)cc2)cc1 (stereo not given)
Second: Fc1ccc(F)c(CNc2nc(SCCN3CCOCC3)nc3c2cnn3CC(Cl)c2ccc(Br)cc2)c1 (stereo not given)
The growth of the first is higher: 23.5% for the first, 10.6% for the second.

Compared with Cc1ccc(-c2cc(-c3ccccc3)[nH]c(=O)c2C#N)cc1, CC(C)(C)c1cc(-c2cc(-c3ccccc3)[nH]c(=O)c2C#N)cc(C(C)(C)C)c1 is lower in growth: 79.1% for the first, 23.3% for the second.

Compared with O=C(N/N=C/c1c[nH]c2ccccc12)Nc1ccc(F)c(Cl)c1, O=C(Nc1nc2ccccc2s1)Nc1ccccc1Cl is higher in growth: 41.7% for the first, 49.3% for the second.

Compared with CN(C)c1nc(NCCNS(=O)(=O)c2ccc(C3=Nc4c(N)nc(N)nc4NC(c4ccc(C(F)(F)F)cc4)C3)cc2)nc(N2CCOCC2)n1 (stereo not given), O=C1Nc2cc(-c3ccc(NS(=O)(=O)c4ccc(C(F)(F)F)cc4)cc3)ccc2/C1=C/c1ccc[nH]1 is lower in growth: 77.3% for the first, 31.1% for the second.

Compared with O=C(NNC(=O)c1ccc(OCc2nc3ccc(Cl)cc3[nH]2)cc1)Nc1ccc(Cl)c(C(F)(F)F)c1, COc1ccc2nc(NC(=O)c3ccc(N(C)C)cc3)sc2c1 is higher in growth: 75.3% for the first, 77.5% for the second.

Going from Nc1nn2c(-c3cc4cc(Br)ccc4oc3=O)ccnc2c1N=Nc1ccc(Br)cc1 to COc1ccc(N=Nc2c(N)nn3c(N)c(C#N)c(-c4ccc(F)cc4)nc23)cc1, the growth rises from 10.7% to 53.5%.

Going from C=CCn1c(O)c(N=Nc2nc(-c3cc4ccccc4oc3=O)cs2)c2ccccc21 to COc1ccc(N=Nc2c(N)nn3c(N)c(C#N)c(-c4ccccc4)nc23)cc1, the growth falls from 78.4% to 25.7%.

First: CS(=O)(=O)Nc1cc(-c2ccc3ncnc(Nc4ccc(OCc5cccnc5)c(Cl)c4)c3c2)cnc1Cl
Second: O=Cc1cncc(-c2ccc3ncnc(N4CCc5cc(F)c(Cl)cc54)c3c2)c1
The growth of the first is higher: 32% for the first, 11.5% for the second.

Going from Cc1ccc(C(=O)Nc2cc(-c3ccccc3)cc(C(F)(F)F)c2)cc1C#Cc1cnc2cccnn12 to N#C/C(=C1/C(=O)Nc2ccccc21)c1nnc(NC(=O)c2ccc(-n3c(=O)[nH]c4ccccc4c3=O)cc2)s1, the growth falls from 59.9% to 28.2%.

Compared with CC(C)(C)OC(=O)N1CCC2(CC1)Oc1ccccc1[C@H]1CC(c3ccc(Br)cc3)=NN12, COc1c(B(O)O)cccc1-c1nc2ccc3cn[nH]c3c2c2c1CCCC2 is lower in growth: 60% for the first, 27.3% for the second.

Going from NS(=O)(=O)c1ccc(Nc2nc(N/N=C/c3cc(Br)c(O)c(Br)c3)nc(Nc3ccccc3)n2)cc1 to COc1ccc(C(=O)/C=C/c2ccc3c(c2)OCCO3)cc1S(N)(=O)=O, the growth falls from 92.3% to 69.6%.

With CCCSc1nnc(-c2c(C)nc3sccn23)o1 the growth was 84.9%.
